Assay results reported in PubChem BioAssay AID1159580 (chemical genetic matrix, 2015).
Values joined by “and” are separate entries in the source; they are usually repeats but may differ in a detail not shown here. Equal entries are not always repeated. The whole screen tested about 5,500 compounds, of which about 2,000 (36%) were called active. Inconclusive results (about 18%) are left out. Rule as the data show it: active = normalized growth mostly below about 0.91 (no sharp cut-off); inconclusive = no clear call, values can overlap the other calls; inactive = mostly above about 0.92. The list shows a part of the results.

Assay: chemical genetic growth profiling, strain panel (AID 1159580);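 also: tested at 20 µM; growth read once vehicle control cultures reached saturation at 30 °C; 1 = growth at the plate median or of vehicle wells; lower values mean less growth of the strain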
Conditions: S. cerevisiae deletion strains, growth OD

Measured: normalized growth

CC1(C)C(=O)C=C[C@@]2(C)C1CC(=O)[C@]1(C)C2CC[C@@]2(C)[C@H](c3ccoc3)OC(=O)[C@H]3O[C@]321 (some centres undefined)
inactive: locus YAL021C, strain ccr4, active compounds read low 1.02 | locus YAL026C, strain drs2, active compounds read low 0.99 | locus YAL030W, strain snc1, active compounds read low 0.981 | locus YBL061C, strain skt5, active compounds read low 0.975 | locus YBR009C, strain hhf1, active compounds read low 1.04 | locus YBR021W, strain FUR4, active compounds read low 0.992 | locus YBR023C, strain chs3, active compounds read low 0.991 | locus YBR171W, strain sec66, active compounds read low 0.98 | locus YBR229C, strain ROT2, active compounds read low 0.999 | locus YBR231C, strain swc5, active compounds read low 1.03 | locus YBR279W, strain paf1, active compounds read low 1.01 | locus YCL016C, strain dcc1, active compounds read low 0.988 | locus YCL029C, strain bik1, active compounds read low 1.02 | locus YCL061C, strain MRC1, active compounds read low 0.988 | locus YCL069W, strain vba3, active compounds read low 0.977 | locus YCR088W, strain abp1, active compounds read low 0.998 | locus YDL005C, strain med2, active compounds read low 0.977 | locus YDL035C, strain GPR1, active compounds read low 0.99 | locus YDL040C, strain nat1, active compounds read low 0.977 | locus YDL074C, strain BRE1, active compounds read low 0.991 | locus YDL101C, strain DUN1, active compounds read low 1.01 | locus YDL134C, strain PPH21, active compounds read low 1.01 | locus YDL185W, strain tfp1, active compounds read low 1.01 | locus YDL192W, strain arf1, active compounds read low 1.01 | locus YDR001C, strain nth1, active compounds read low 0.992 | locus YDR069C, strain doa4, active compounds read low 0.949 | locus YDR101C, strain arx1, active compounds read low 0.991 | locus YDR137W, strain rgp1, active compounds read low 0.989 | locus YDR150W, strain NUM1, active compounds read low 0.995 | locus YDR159W, strain sac3, active compounds read low 1 | locus YDR162C, strain NBP2, active compounds read low 0.962 | locus YDR195W, strain ref2 1.02 | locus YDR297W, strain sur2, active compounds read low 0.994 | locus YDR318W, strain mcm21, active compounds read low 1.01 | locus YDR334W, strain swr1, active compounds read low 0.988 | locus YDR335W, strain msn5, active compounds read low 0.994 | locus YDR388W, active compounds read low 1.02 | locus YDR392W, strain spt3, active compounds read low 0.925 | locus YDR502C, strain sam2, active compounds read low 1.04 | locus YEL003W, strain gim4, active compounds read low 0.975 | locus YEL037C, strain rad23, active compounds read low 0.989 | locus YEL061C, strain CIN8 (second series), active compounds read low 0.996 | locus YEL061C, strain CIN8, active compounds read low 0.986 | locus YER015W, strain faa2, active compounds read low 0.975 | locus YER016W, strain bim1, active compounds read low 0.966 | locus YER110C, active compounds read low 1.02 | locus YER111C, strain swi4, active compounds read low 0.968 | locus YER155C, strain BEM2 (second series), active compounds read low 1.04 | locus YER155C, strain BEM2, active compounds read low 1 | locus YER167W, strain BCK2, active compounds read low 0.986 | locus YFR010W, strain ubp6, active compounds read low 1.02 | locus YGL078C, strain dbp3, active compounds read low 1.02 | locus YGL086W, strain mad1, active compounds read low 1.01 | locus YGL167C, strain pmr1, active compounds read low 0.992 | locus YGL173C, strain kem1, active compounds read low 1.01 | locus YGL227W, strain vid30, active compounds read low 0.994 | locus YGL240W, strain doc1, active compounds read low 1.06 | locus YGL248W, strain PDE1, active compounds read low 1 | locus YGL253W, strain hxk2, active compounds read low 0.981 | locus YGR135W, strain pre9, active compounds read low 1.05 | locus YGR252W, strain gcn5, active compounds read low 1.09 | locus YHR013C, strain ard1, active compounds read low 0.964 | locus YHR027C, strain rpn1, active compounds read low 0.995 | locus YHR030C, strain SLT2, active compounds read low 0.988 and 0.992 | locus YHR079C, strain IRE1 (second series), active compounds read low 1.01 | locus YHR079C, strain IRE1, active compounds read low 0.987 | locus YHR094C, strain hxt1, active compounds read low 1.02 | locus YHR129C, strain ARP1, active compounds read low 0.988 | locus YHR142W, strain chs7, active compounds read low 0.968 | locus YHR200W, strain rpn10, active compounds read low 1.01 | locus YIL066C, strain RNR3, active compounds read low 0.978 | locus YIL073C, strain SPO22, active compounds read low 1.04 | locus YIL125W, strain kgd1, active compounds read low 0.998 | locus YIR030C, strain dcg1, active compounds read low 1.01 | locus YJL092W, strain hpr5, active compounds read low 0.971 | locus YJL095W, strain BCK1 (second series), active compounds read low 0.976 | locus YJL095W, strain BCK1, active compounds read low 1 and 0.983 | locus YJL115W, strain asf1, active compounds read low 0.983 | locus YJL129C, strain trk1, active compounds read low 0.952 | locus YJL134W, strain LCB3, active compounds read low 0.986 | locus YJL154C, strain vps35, active compounds read low 0.978 | locus YJL164C, strain tpk1, active compounds read low 0.985 | locus YJL166W, strain qcr8, active compounds read low 1 | locus YJL168C, strain set2, active compounds read low 1 | locus YJL187C, strain SWE1 (second series), active compounds read low 1.02 | locus YJR066W, strain TOR1, active compounds read low 0.927 | locus YJR075W, strain HOC1, active compounds read low 0.995 | locus YKL009W, strain mrt4, active compounds read low 1 | locus YKL068W, active compounds read low 1 | locus YKL085W, strain MDH1 (second series), active compounds read low 0.992 | locus YKL085W, strain MDH1, active compounds read low 0.992 | locus YKL160W, strain elf1, active compounds read low 0.976 | locus YKL190W, strain CNB1, active compounds read low 0.997 | locus YKR001C, strain vps1, active compounds read low 1.03 | locus YKR026C, strain gcn3, active compounds read low 0.998 | locus YKR091W, strain srl3, active compounds read low 0.974 | locus YLL001W, strain dnm1, active compounds read low 1 | locus YLL026W, active compounds read low 0.997 | locus YLL041C, strain sdh2, active compounds read low 0.982 | locus YLR027C, strain aat2, active compounds read low 1 | locus YLR039C, strain RIC1, active compounds read low 0.886 | locus YLR058C, strain SHM2, active compounds read low 0.996 | locus YLR102C, strain apc9, active compounds read low 1.01 | locus YLR113W, strain HOG1, active compounds read low 1.01 | locus YLR221C, strain rsa3, active compounds read low 1.04 | locus YLR258W, strain gsy2, active compounds read low 0.976 | locus YLR262C, strain YPT6 (second series), active compounds read low 0.972 | locus YLR262C, strain YPT6, active compounds read low 0.897 | locus YLR268W, strain sec22, active compounds read low 0.982 | locus YLR320W, strain mms22, active compounds read low 1.02 | locus YLR330W, strain CHS5, active compounds read low 0.994 | locus YLR342W, strain FKS1 (second series), active compounds read low 0.982 | locus YLR342W, strain FKS1, active compounds read low 0.98 | locus YLR357W, strain rsc2, active compounds read low 0.941 | locus YLR370C, strain arc18, active compounds read low 0.99 | locus YLR371W, strain rom2, active compounds read low 0.998 | locus YLR384C, strain iki3, active compounds read low 0.987 | locus YLR418C, strain cdc73, active compounds read low 1.04 | locus YML016C, strain PPZ1, active compounds read low 0.984 | locus YML032C, strain rad52, active compounds read low 1.02 | locus YML120C, strain ndi1, active compounds read low 0.988 | locus YML124C, strain tub3, active compounds read low 1.01 | locus YMR058W, strain fet3, active compounds read low 1 | locus YMR078C, strain ctf18, active compounds read low 1.01 | locus YMR125W, strain sto1, active compounds read low 0.973 | locus YMR129W, active compounds read low 0.971 | locus YMR205C, strain PFK2, active compounds read low 1.04 | locus YMR223W, strain ubp8, active compounds read low 1.01 | locus YMR231W, strain pep5, active compounds read low 0.982 | locus YMR307W, strain GAS1, active compounds read low 0.868 | locus YNL067W, strain RPL9B, active compounds read low 1.01 | locus YNL071W, strain lat1, active compounds read low 1 | locus YNL128W, strain TEP1, active compounds read low 0.978 | locus YNL183C, strain NPR1, active compounds read low 0.931 | locus YNL209W, strain ssb2, active compounds read low 0.989 | locus YNL233W, strain BNI4, active compounds read low 0.987 | locus YNL248C, strain rpa49, active compounds read low 0.93 | locus YNL250W, strain rad50, active compounds read low 1.03 | locus YNL271C, strain bni1, active compounds read low 1 | locus YNL298W, strain CLA4, active compounds read low 1.03 | locus YNL307C, strain MCK1, active compounds read low 1 | locus YNL322C, strain KRE1 (second series), active compounds read low 0.958 | locus YNR049C, strain mso1, active compounds read low 0.952 | locus YNR052C, strain pop2, active compounds read low 1.03 | locus YOL006C, strain TOP1, active compounds read low 0.987 | locus YOL012C, strain htz1 1.38 | locus YOL147C, strain pex11, active compounds read low 1.01 | locus YOR001W, strain rrp6, active compounds read low 1 | locus YOR061W, strain CKA2, active compounds read low 0.991 | locus YOR069W, strain VPS5, active compounds read low 0.995 | locus YOR070C, strain gyp1, active compounds read low 0.995 | locus YOR080W, strain dia2, active compounds read low 0.986 | locus YOR083W, strain WHI5, active compounds read low 0.907 | locus YOR106W, strain vam3, active compounds read low 0.955 | locus YOR136W, strain idh2, active compounds read low 1.01 | locus YOR144C, strain elg1, active compounds read low 1.01 | locus YOR184W, strain ser1, active compounds read low 0.974 | locus YOR231W, strain MKK1, active compounds read low 0.983 | locus YOR265W, strain rbl2, active compounds read low 0.984 | locus YOR270C, strain vph1, active compounds read low 0.993 | locus YOR290C, strain snf2, active compounds read low 0.976 | locus YOR316C, strain cot1, active compounds read low 1.01 | locus YPL051W, strain arl3, active compounds read low 1 | locus YPL055C, strain LGE1, active compounds read low 1 | locus YPL078C, strain atp4, active compounds read low 0.976 | locus YPL106C, strain sse1, active compounds read low 0.986 | locus YPL240C, strain hsp82, active compounds read low 0.996 | locus YPL241C, strain CIN2, active compounds read low 0.987 | locus YPL256C, strain CLN2, active compounds read low 0.987 | locus YPR119W, strain clb2, active compounds read low 1.01 | locus YPR141C, strain kar3, active compounds read low 1 | locus YPR163C, strain tif3, active compounds read low 1.01 | locus YPR167C, strain met16, active compounds read low 1.01 | strain wtn01, active compounds read low 1
